According to PubChem BioAssay AID504616 (Sanford-Burnham Center for Chemical Genomics, 2011):
The other results are listed elsewhere or left out.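 The calls were made as follows: active = mean activity change at or below -40% when tested at 20 µM; inactive = the rest.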

Assay: detection-step artefacts after finished caspase reaction – biochemical, fluorescence, Rh110, 20 µM, artefact control for Apaf-1 activator project, confirmation (AID 504616)
Conditions: quenched caspase reaction, Ex480/Em540, at 20 µM

Fluorescence interference (activity change), inactive:
N#CC1(C#N)C(C(=O)C23CC4CC(CC(C4)C2)C3)C12CCOCC2 (configuration not stated) -0.76%, Cc1cc(NC(=O)c2cccc(N3C(=O)CCC3=O)c2)no1 0.61%, CC1COc2ccccc2N1C(=O)c1cccnc1Cl (configuration not stated) 0.54%, Cc1ccc(S(=O)(=O)c2c(N)n(C)c3nc4ccccc4nc23)cc1 -4.76%, O=C(Nc1ccccc1F)c1ccccc1-c1ccccc1 6.9%, Cc1ccc(Nc2nc(CSc3nnc(-c4ccncc4)n3-c3ccccc3C)cs2)cc1 11.6%, COc1cc(C(=O)NCc2nnc(SCC(=O)Nc3nc4ccc(C)cc4s3)o2)cc(OC)c1OC -5.21%, C=CCNC(=O)c1ccc(C)c(Br)c1 10.4%, CC(C)N1CCC(NC(=O)Nc2ccccc2)CC1 -6.69%, COC(=O)C(C)N(C#N)c1nc(C)nc(C)n1 (configuration not stated) 3.06%, C=C(C)C(=O)Nc1cccc(C2=NOC3(C2)C[C@H](C(N)=O)N(C(=O)C(c2ccccc2)c2ccccc2)C3)c1 (some centres not stated) 7%, CC(=O)CCC(=O)c1ccc2ccccc2c1 15%, COc1ccc(S(=O)(=O)N2CCCCC2)cc1NC(=O)c1cc([N+](=O)[O-])ccc1N1CCOCC1 4.4%, Cc1ccc(S(=O)(=O)N2CCOCC2)cc1C(=O)NC(=S)N(Cc1ccccc1)C(C)C 3.5%, CN(C)S(=O)(=O)c1ccc(C(=O)NCCN=C2NS(=O)(=O)c3ccccc32)cc1 8.9%, O=C(CCc1ccccc1)NNC(=O)c1ccc(Br)cc1 -7.61%, O=c1[nH]c2c(c(=O)n1Cc1ccccc1)CCC2 13.7%, COc1ccc(OCCCC(=O)NCCc2ccccc2)cc1 3.73%, CC(=O)NC(=S)NNC(=O)c1ccc(Br)cc1 -5.11%, COc1ccc(C2CC(c3ccccc3)Nc3ncnn32)cc1 (configuration not stated) -9.02%, Nc1cc(C(F)(F)F)ccc1N1CCOCC1 -1.22%, Brc1ccc(/C=N/N2CCN(C3c4ccccc4-c4ccccc43)CC2)s1 -2.39%
